Screening results deposited in PubChem BioAssay by National Center for Advancing Translational Sciences (NCATS).
Coupling enz: counter-screen for Giardia aldolase inhibitors: coupling enzyme system | coupling enzyme system counterscreen, AmpLite Red fluorescence | activity change, negative = inhibition, % at 58.2 µM, hits read low | hit rate 0.67% among 290,000 | AID 2472; in the data active = activity change below about -30%
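First, compound is pin-transferred into glyceraldehyde-3-phosphate coupling-enzyme reagent at 57.5 uM final and held 10 min at RT. Next, substrate, coupling system and AmpLite Red are added. After 20 min RT, fluorescence (525/598 nm) is read.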
Tau fibril ThT: inhibitors of human tau fibril formation, thioflavin T binding. P10636. recombinant tau K18 P301L, heparin-induced fibrillization, ThT fluorescence. Potency, µM (top dose mostly 57.4 µM), for the others: at the highest dose activity, negative = inhibition, usual class: inhibitors. hit rate 2.1% among 270,000. AID 1460; note: potency is the fitted concentration of half-maximal effect; nearly all actives have a fitted effect of over 55% in size
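Using a mix of unlabeled (15 uM) and Alexa 594-labeled (0.24 uM) tau K18 P301L, heparin-triggered fibrillization over 6 hr at 37 C was scored by ThT fluorescence.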
Tau fluor cs: counter-screen for tau fibril formation inhibitors; Potency, µM (series often up to 57.7 µM), for inactives: at the highest dose activity change, negative = decrease; hit rate 0.93% among 280,000; tau K18 P301L (four-repeat tau fragment) Alexa594 fluorescence, heparin fibrillization; AID 1463; note: potency is the fitted concentration of half-maximal effect; nearly all actives have a fitted effect of over 55% in size
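Human K18 P301L tau (15 uM unlabeled plus 0.24 uM Alexa 594-labeled, final) in 100 mM sodium acetate pH 7 was mixed with compound and 20 uM heparin and incubated 6 hr at 37 C.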
Tau fibril FP: tau fibrillization inhibition (FP); hit rate 0.39% among 280,000; AID 1468; Potency, µM (top dose mostly 57.7 µM), without a hit: at the top dose activity, negative = inhibition, actives largely listed as inhibitors; K18 P301L tau heparin fibrillization, Alexa594 FP, 6 h; P10636; note: potency is the fitted concentration of half-maximal effect; nearly all actives have a fitted effect of over 55% in size
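Steps: dispense K18 P301L tau (15 uM plus 0.24 uM Alexa 594 tracer, final) in pH 7 sodium acetate; add compound; add heparin (20 uM final); incubate 6 hr, 37 C; add ThT (30 uM final); after 1 hr ambient, read FP.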
USP1-UAF1 inh: inhibitors of human USP1/UAF1 deubiquitinase | O94782 | recombinant USP1/UAF1, Ub-Rhodamine cleavage fluorescence | Potency, µM (top dose mostly 57.1 µM), without a hit: at the highest dose activity change, negative = inhibition, most hits filed as inhibitors | hit rate 0.23% among 390,000; note: potency is the fitted concentration of half-maximal effect; nearly all actives have a fitted effect of over 60% in size
Target sequence (O94782 whole entry, looked up): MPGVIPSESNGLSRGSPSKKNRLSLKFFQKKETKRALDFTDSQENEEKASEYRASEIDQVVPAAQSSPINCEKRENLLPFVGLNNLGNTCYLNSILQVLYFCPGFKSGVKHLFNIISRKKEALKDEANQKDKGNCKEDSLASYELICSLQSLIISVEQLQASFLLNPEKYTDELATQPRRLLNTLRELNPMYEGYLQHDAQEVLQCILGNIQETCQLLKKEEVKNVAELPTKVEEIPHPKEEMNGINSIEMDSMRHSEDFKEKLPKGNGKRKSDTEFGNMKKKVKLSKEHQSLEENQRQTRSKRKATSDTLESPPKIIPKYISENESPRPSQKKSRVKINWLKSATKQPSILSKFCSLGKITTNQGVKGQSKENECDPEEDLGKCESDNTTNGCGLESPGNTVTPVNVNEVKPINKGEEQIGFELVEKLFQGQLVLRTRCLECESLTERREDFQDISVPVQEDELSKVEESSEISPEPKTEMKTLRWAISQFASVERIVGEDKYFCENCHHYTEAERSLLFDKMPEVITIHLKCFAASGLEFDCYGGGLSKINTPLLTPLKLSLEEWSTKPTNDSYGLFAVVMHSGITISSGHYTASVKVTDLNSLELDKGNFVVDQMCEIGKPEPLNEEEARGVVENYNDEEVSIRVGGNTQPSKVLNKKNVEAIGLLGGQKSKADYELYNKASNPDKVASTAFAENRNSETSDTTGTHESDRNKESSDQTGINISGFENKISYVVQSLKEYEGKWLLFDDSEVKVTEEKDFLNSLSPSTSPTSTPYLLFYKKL
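USP1/UAF1 complex at 1 nM was preincubated with compound for 15 min at room temperature, then Ub-Rho substrate (150nM final) was added. Fluorescence (480/540 nm) was read kinetically, 6 reads every 60 seconds.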
* marks the source's active call; other numbers are inactive results; ? = inconclusive; . = no result shown; ! = a repeat was not active; [ ] = dose if it differs, or a comment. Only some compounds are listed: those with a hit (about 2.3% of all), similar ones and a draw of the others. Unless noted, calls come from the whole dose curve; as a rule, active = well fitted curve in the direction sought with a large enough effect; inconclusive = small, poorly fitted or top-dose-only effect, or another doubt; inactive = no such curve, though single readings can be large; an effect the other way counts as inactive or inconclusive. % is set by controls: 0 for no effect and ±100 for the full control effect.

SMILES	Coupling enz	Tau fibril ThT	Tau fluor cs	Tau fibril FP	USP1-UAF1 inh
O=C1NC(=S)S/C1=C\c1cc(Cl)ccc1Cl	.	.	.	.	-16%
Cc1ccc(C)c(NC(=S)Nc2cccc3cnccc23)c1	-37*	?	-14%	?	?
CCc1cc(C(=O)Nc2sc(C)c(CC)c2C#N)no1	.	28µM*	?	?	?
Cc1ccc(NC(=O)c2ccc(F)c(S(=O)(=O)NCCc3ccccc3)c2)cc1F	.	10%	7.1µM*[quencher]	25µM*	-19%
O=C(C=C=Nc1ccccc1)C(=O)N=C=Cc1ccccc1	1	10µM*	?	?	-8%
Clc1ccc(Nc2ccc(NCc3ccccc3)nn2)cc1	-3	?	13µM*[quencher]	14%	-27%
O=C(N/N=C/c1c[nH]c2ccccc12)c1cccc(Cl)c1	0	.	.	.	-15%
O=c1c2ccccc2sn1-c1cc(S(=O)(=O)N2CCOCC2)ccc1N1CCCC1	2	25µM*	-27%	32µM*	-13%
COc1ccc(N=C2C(=Nc3ccc(OC)cc3)N(c3ccc(OC)cc3)C(=S)N2C(=O)c2ccc(OC)cc2)cc1	2	28µM*	-24%	-8%	-16%
Nc1nc(N)c(C=Nc2ccc(Br)cc2)c(Nc2ccc(Br)cc2)n1	1	28µM*	10µM*[quencher]	?	1%
CCN(c1ccc(OC)cc1)S(=O)(=O)c1ccc2[nH]c(=O)ccc2c1	.	?	-25%	-11%	-5%
CCN1CCN(C(=S)c2ccc(Cl)cc2)CC1	-54*	?	-21%	?	-6%
CCCc1cc(=O)oc2c3c(ccc12)OCN(Cc1ccccc1OC)C3	.	-3%	3%	-5%	-31%
O=C(CSc1nc2ccccc2s1)NNC(=O)Nc1ccc(Cl)c(Cl)c1	0	-17%	?	20µM*	3%
CCCSc1ncc(Cl)c(C(=O)Nc2ccc(S(=O)(=O)N3CCCC(C)C3)cc2)n1 (configuration not stated)	.	-1%	?	-12%	-3%
Nc1[nH]n(-c2ccccc2)c(=O)c1N=Nc1ccc2c(c1)OCCO2	-5	6.3µM*	11µM*[quencher]	-12%	-16%
Cc1ccc(NC(=O)Cn2c(=O)n(Cc3ccc(C(=O)NCc4ccc5c(c4)OCO5)cc3)c(=O)c3ccccc32)cc1	.	2%	-18%	32µM*	-20%
CCOC(=O)N/N=C1/C[C@@H](O)[C@@H](O)[C@@H]2[C@@H]3C(=O)N(Cc4ccc5c(c4)OCO5)C(=O)[C@H]3CC[C@H]12	0	4%[11.5 µM]	2%[11.6 µM]	7%[11.6 µM]	.
COc1ccc2cc(C(=O)N/N=C/c3sc4ccccc4c3O)ccc2c1	-2	1.3µM*	7.9µM*[quencher]	-6%	28µM*
COc1ccccc1N=Cc1nc(-c2ccccc2)oc1OC(C)=O	-7	25µM*	?	?	-17%
CC(=O)/C=N/Nc1ccccc1	-1	1%	1%	-4%	-1%
Cc1[nH]n(-c2ccccc2)c(=O)c1N=Nc1ccccc1	0	?	-6%	2%	-8%
Cc1ccc(Nc2cc(-c3ccccc3)nc(C)n2)cc1	.	-6%	?	3%	?
CCOC(=O)C1=C(C)N(c2ccc(OC)cc2)C(=O)/C1=C\c1ccc(O)c(OCC)c1	-17	25µM*	?	?	-26%
CNC(=O)[C@H](Cc1c[nH]c2ccccc12)NC(=O)[C@@H](CC(=O)NO)CC(C)C	.	-5%	-5%	3%	.
SMILES	Coupling enz	Tau fibril ThT	Tau fluor cs	Tau fibril FP	USP1-UAF1 inh
COc1ccc(-c2nc3sc(CCNS(=O)(=O)c4c(C)cc(C)cc4C)c(C)n3n2)cc1	.	0%	-12%	5%	-12%
CCCC(=O)Nc1nc(C)c(-c2csc(Nc3ccccc3OC)n2)s1	1	13µM*	16µM*[quencher]	20%	-16%
CC(=O)NC1=C(N(C)C2CCS(=O)(=O)C2)C(=O)c2ccccc2C1=O (configuration not stated)	-70*	25µM*	-22%	?	?
CN(C)c1ccc(C(CNC(=O)c2ccccc2Br)c2c[nH]c3ccccc23)cc1 (configuration not stated)	1	?	?	?	-11%
COc1cccc2sc(N(Cc3cccnc3)C(=O)c3ccc4c(c3)OCCO4)nc12	.	-2%	-15%	0%	?
Cc1ccc(NC(=O)CN2C(=O)S/C(=C\c3cccn3C)C2=O)cc1	0	-1%	-14%	-10%	-13%
C[n+]1c(-c2ccccc2)cc2c(=Cc3ccccc3)c3ccccc3n21	.	.	.	.	4µM*
Cc1ccc(NC(=S)Nc2cccc3cnccc23)cc1C	-44*	6%	9%	7%	?
COc1ccccc1N1CCN(C(=O)c2cc3c(=O)oc4ccc(C)cc4c3s2)CC1	.	-25%	-11%	13%	-10%
CCN1CCN(c2cc(C)c3cc(NC(=O)c4cccc(Cl)c4)ccc3n2)CC1	.	?	14µM*[quencher]	7%	-19%
CCCOc1ccc(C(=O)N/N=C/c2c[nH]c3ccc(Br)cc23)cc1	-1	.	.	.	-4%
Nc1c(-c2ccccc2)nc(Cl)nc1-c1ccccc1	2	-9%	-8%	1%	2%
COc1cc(OC)c(NC(=O)C2=C(C)C(=O)OC23CCN(C(C)=O)CC3)cc1Cl	.	2%	3%	10%	-12%
CN(C)S(=O)(=O)NCCNC(=O)c1cc(OCC(F)(F)F)ccc1OCC(F)(F)F	3	1%	4%	-3%	-3%
COc1ccc(-c2nc3ccc(NS(=O)(=O)c4ccc(C)cc4)cc3o2)cc1	.	6%	16µM*[quencher]	-14%	-22%
COc1cccc(NC(=O)CCc2c(C)nc3ncnn3c2C)c1	.	5%	6%	6%	-25%
Cc1ccc(F)c(NC(=O)Nc2ccc3snnc3c2)c1	.	3%	?	?	-29%
COc1ccc(-n2ccnc(NCc3ccccc3OC)c2=O)cc1	.	-6%	-17%	3%	-21%
N#CC1=C(N)SC(N)=C(C#N)C1c1ccc([N+](=O)[O-])cc1	-11	20µM*	?	-12%	-13%
O=C(/C=C/c1ccco1)NCC1CCCO1 (configuration not stated)	-1	14µM*	-20%	?	-16%
Cn1c(=O)c2sccc2n2c(CCC(=O)NCc3ccc(F)cc3)nnc12	.	-1%	-4%	-4%	-3%
CN1CCN(C2(CNC(=O)c3ccc([N+](=O)[O-])cc3)CCCCC2)CC1	.	-10%	-9%	7%	-15%
CCCCC1=CC2=CC(=O)C(C)(OC(=O)CC)C(=O)C2=CN1C1CCCC1 (configuration not stated)	-33*!	-7%[11.5 µM]	-5%[11.6 µM]	2%[11.6 µM]	-17%
N#CC1=C(S)N(c2ccc(F)cc2)C(c2ccco2)NC1=O (configuration not stated)	5	40µM*	-16%	?	-12%
Cc1cccc(N2CSC3=C(C#N)C(c4ccc(C)o4)CC(=O)N3C2)c1 (configuration not stated)	-18	14µM*	-27%	?	.
COc1ccc(NCC(=O)Nc2ccc(Cl)cc2C)c(OC)c1	-11	32µM*	?	-14%	?
CCCC(=O)N(c1ccc2oc(=O)sc2c1)S(=O)(=O)c1cccs1	1	32µM*	-23%	?	-21%
Clc1cccc(Cl)c1CNc1ccc(N2CCCC2)cc1	-14	7.9µM*	?	?	-11%
